# Compounds with a hit are over-represented: about 2.5% of the library has one in this group of screens.
# Cruzain Triton = cruzain (T. cruzi) inhibition with detergent | purified cruzain, Z-FR-AMC fluorescence, 0.01% Triton | Potency, µM, without a hit: max response, negative = inhibition, most hits filed as inhibitors | actives 0.43% (n = 200,000) | AID 1478;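 further: plate controls were neutral wells for no effect and buffer without enzyme for full effect; nearly all actives have a fitted effect of over 40% in size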
# Target sequence (P25779 123-467 limits assumed): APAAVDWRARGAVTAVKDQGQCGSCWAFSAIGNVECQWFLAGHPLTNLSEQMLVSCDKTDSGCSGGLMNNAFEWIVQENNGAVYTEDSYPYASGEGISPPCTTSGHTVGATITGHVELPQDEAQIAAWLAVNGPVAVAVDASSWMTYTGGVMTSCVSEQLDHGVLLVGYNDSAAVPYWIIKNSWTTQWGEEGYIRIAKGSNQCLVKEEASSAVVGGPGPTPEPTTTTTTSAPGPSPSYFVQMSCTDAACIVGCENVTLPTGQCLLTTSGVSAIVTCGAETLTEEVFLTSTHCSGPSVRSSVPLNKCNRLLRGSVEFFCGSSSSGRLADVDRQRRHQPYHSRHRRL
#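 15 min RT preincubation of 1.5 nM cruzain with compound, then 2 uM Z-FR-AMC added; kinetic AMC fluorescence, 60 s delta. Triton X-100 0.01%, pH 5.5.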
# Cruzain inh noDet = cruzain (T. cruzi) inhibition without detergent; P25779; purified cruzain, Z-FR-AMC fluorescence, no detergent; Potency, µM, for inactives: max response, negative = inhibition, usual class: inhibitors; actives 2.3% (n = 200,000); AID 1476;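 further: plate controls were enzyme without inhibitor for no effect and buffer without enzyme for full effect; nearly all actives have a fitted effect of over 40% in size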
#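 Purified cruzain at 1.5 nM, pre-incubated 15 min with compound at room temperature in 100 mM sodium acetate pH 5.5, 5 mM DTT, 0.00005% Triton X-100. Reaction started with 2 uM Z-FR-AMC; AMC fluorescence increase over 60 s gives rate.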
# An asterisk follows results filed as active; ? = inconclusive. The call rests on the fitted dose curve; in most records, active means well fitted curve in the direction sought with a large enough effect; inconclusive means small, poorly fitted or top-dose-only effect, or another doubt; inactive means no such curve, though single readings can be large; an effect the other way counts as inactive or inconclusive. Potency means the concentration at half of the fitted maximal effect.
SMILES,Cruzain Triton,Cruzain inh noDet
CCOc1ccc(NC(=O)Cn2c(=O)n(Cc3nc(-c4ccccc4)no3)c(=O)c3cc4c(cc32)OCO4)cc1,-2%,-17%
COc1ccccc1N(O)C1CC(=O)N(c2ccc(Br)cc2)C1=O (stereo unspecified),-8%,?
COc1cccc2c1Oc1ncccc1N(c1ccc(C(=O)NCc3ccccc3Cl)s1)C2,-25%,25µM*
COCCNc1ccnc(-c2ccccc2CN(C)C)n1,0%,-1%
Cc1cc2nc(/N=C(\N)NC(=O)N3c4ccccc4Sc4ccccc43)nc(C)c2cc1C,-4%,16µM*
N#Cc1ccc(-c2csc(NNC(=O)c3ccc(Br)cc3)n2)cc1,-2%,7.9µM*
COC(=O)c1cccc(C23CC4(C2)[C@H](CN(C)[C@@H]4c2ccccc2)C3c2ccc(Cl)nc2)c1 (stereo partly specified),-1%,-9%
CC(=O)Nc1ccc(/C=N/NC(N)=S)cc1,-17%,11µM*
N#Cc1c(-c2cccnc2)c2c([nH]c1=S)CCCC2,-2%,-1%
CCNc1ncc2nc(-c3ccc(F)cc3)c(=O)n(CCOC)c2n1,0%,2%
COc1cccc(-c2nc(-c3ccc4c(c3)-c3ccccc3S4(=O)=O)c(-c3ccccc3)[nH]2)c1OC,-10%,13µM*
COc1ccc(C2CC(c3ccccc3)=NN2C(=O)COC(=O)c2cnc(Cl)c(Cl)c2)cc1 (stereo unspecified),-3%,5µM*
Cc1ccc(NS(=O)(=O)c2cccc(C(=O)O)c2)c(C)c1,2%,1%
CC1(O)CC2C(CC1O)C2(C)C (stereo unspecified),8%,-5%
CC(=O)Nc1ccc(OC(=O)c2cc3cc(Br)cc(Br)c3oc2=O)cc1,-1%,20µM*
COc1ccc(Nc2c(-c3ccc(C)o3)nc3cc(C)ccn23)cc1,-12%,-14%
CCOc1cc(/C=N/NC(N)=O)cc(Br)c1OCc1ccccc1,4%,-3%
COc1ccc(NS(=O)(=O)c2ccc(N/N=C(\C)c3ccncc3)c([N+](=O)[O-])c2)cc1,-8%,13µM*
CCOc1ccc(CCNC(=O)CCc2cn(Cc3ccc(C)cc3)c3ccccc23)cc1,-4%,-16%
CNc1oc(C)nc1S(=O)(=O)c1ccc(C)cc1,-1%,-5%
CC(=O)c1nn(-c2cccc(Br)c2)cc1C(=O)c1ccc(C)cc1,-4%,0%
CC(=O)c1nnn(-c2nc(N)nc(N(c3ccccc3)c3ccccc3)n2)c1C,-5%,?
CC(=O)[C@H]1CC[C@H]2[C@@H]3C=CC4=CC(=O)CC[C@@]4(C)[C@H]3CC[C@]12C,-5%,-12%
CCc1cccc(C)c1NC(=O)C1CCN(S(=O)(=O)Cc2ccccc2)CC1,-5%,4%
CS(=O)(=O)N1CCC2(CC1)CN(c1ccccc1)C2,-1%,-7%
SMILES,Cruzain Triton,Cruzain inh noDet
CCC1CCCCN1S(=O)(=O)c1ccc(C(=O)Nc2sc3c(c2C(=O)NC)CCC3)cc1 (stereo unspecified),-1%,8%
CC(NC(=O)COC(=O)CCc1ccc(S(=O)(=O)N2CCOCC2)cc1)C1CC2CCC1C2 (stereo unspecified),-4%,?
COc1ccc(-c2noc(CSc3nc4ccccc4c(=O)n3-c3ccc(C)cc3)n2)cc1,5%,16µM*
O=c1oc2cc(OCc3ccc(F)cc3F)ccc2cc1-c1ccc2ccccc2n1,-2%,13µM*
Cn1c(SCC(=O)Nc2cccc(Br)c2)nnc1-c1cc2ccccc2o1,1%,13µM*
COn1c2c(c3c4no[n+]([O-])c4ccc31)CCCC2,1%,20µM*
CC(=O)N1CC=C2C(C#N)=C(N)C(C#N)(C#N)C(CCc3ccccc3)C2C1 (stereo unspecified),-4%,7%
CCCC(=O)NC(=S)Nc1ccccc1C(F)(F)F,-2%,12%
O=C(CSc1nnc2scc(-c3ccccc3)n12)N1CCN(Cc2ccccc2)CC1,-5%,-9%
C=C(C)CSc1nc2sc3c(c2c(=O)n1-c1ccccc1)CCC(C)C3 (stereo unspecified),3%,15%
COc1ccc(S(=O)(=O)c2cc(NS(=O)(=O)c3ccc(Cl)cc3)c(C)c(C)c2O)cc1,-6%,18%
CCCCOc1ccc(CNC(=O)NS(=O)(=O)c2ccc(OCC)cc2)cc1,0%,20µM*
CCCCC(=O)Nc1nc(C)c(-c2csc(Nc3cc(Cl)ccc3OC)n2)s1,1%,10µM*
O=C(O)[C@@H]1[C@@H]2C[C@H]([C@@H](Br)[C@H]2N2C(=O)CCC2=O)[C@@H]1C(=O)O,3%,11%
Cc1ccccc1Nc1sc(C(=O)c2ccc(F)cc2)c(N)c1C(=O)NCCc1ccccc1,-4%,?
Cc1cc(C)nc(NC(=NCCc2c[nH]c3ccccc23)NC(=O)Nc2ccc(Cl)c(Cl)c2)n1,-2%,7.9µM*
c1cc(CSSCc2ccncc2)ccn1,2.8µM*,?
CCN(CC)c1cc(C)c2cc(NC(=O)/C=C/c3cc(OC)c(OC)c(OC)c3)ccc2n1,-23%,3%
Cc1ccc(NC(=O)/C=C/c2ccc([N+](=O)[O-])s2)cc1,1%,32µM*

# Screens (PubChem)
